From PubChem BioAssay (EPA / NIEHS) come the findings set out here.

A short description of test [1]: ATG_NFI_CIS: Attagene CIS-FACTORIAL HepG2 Assay for human Nuclear Factor I (NFI) (AID 2282989). Particulars: HepG2 cis-regulatory reporter, NFI response element transcription; actives raise or lower the signal. In a few lines: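 Read-out: reporter mRNA via RT-PCR plus capillary electrophoresis with fluorescence detection. Transiently transfected HepG2 (endogenous TF activity on cis promoters), 24 h compound exposure; gain or loss of signal fitted against DMSO.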

Test [2] addresses Myc proto-oncogene protein (Homo sapiens) (UniProt P01106). Description: ATG_Myc_CIS: Attagene CIS-FACTORIAL HepG2 Assay for human Myelocytomatosis (Myc) Proto-Oncogene Transcription Factor (AID 2282990). The conditions noted are these: HepG2, Attagene cis-reporter transcription factor activity; actives raise or lower the signal. In a few lines: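 Transiently transfected HepG2 cells bearing cis-promoter reporter units for endogenous transcription factors; 24 h exposure. Reporter mRNA measured by RT-PCR, 6-FAM primer extension, HpaI cut and capillary electrophoresis; bidirectional fit relative to DMSO.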

Test [3] can be described thus: ATG_NF_kB_CIS: Attagene CIS-FACTORIAL HepG2 Assay for human Nuclear Factor Kappa B (NF-kB) (AID 2282991). The conditions noted are these: HepG2 Attagene cis-factorial NF-kB reporter mRNA; actives raise or lower the signal. In a few lines:
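Read-out: reporter transcript levels quantified by RT-PCR plus capillary electrophoresis of 6-FAM-labelled, HpaI-cut fragments. Transfected HepG2 cells, 24 h compound exposure, endogenous NF-kB-driven cis element; gain or loss scored versus DMSO.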

Test [4] can be described thus: ATG_NRF2_ARE_CIS: Attagene CIS-FACTORIAL HepG2 Assay for human Nuclear Factor Erythroid 2 Related Factor 2 (NFR2) response to Antioxidant Response Elements (ARE) (AID 2282992).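 For AC50: reporter mRNA level measured by RT-PCR and capillary electrophoresis fluorescence.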 Particulars: HepG2 Attagene ARE/NRF2 reporter, transcription factor activity; actives raise or lower the signal. In a few lines: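 Endogenous transcription factor activity in human liver HepG2 cells is tracked via a cis-element-driven reporter within a multiplexed set. mRNA induction is read by RT-PCR and capillary electrophoresis after 24 h, with DMSO as baseline.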

Test [5] can be described thus: ATG_Oct_MLP_CIS: Attagene CIS-FACTORIAL HepG2 Assay for human Octamer-Binding Transcription Factor (Oct) (AID 2282993). The conditions noted are these: HepG2 Attagene cis-factorial Oct reporter, mRNA; actives raise or lower the signal. In a few lines: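 Read-out: reporter mRNA via RT-PCR plus capillary electrophoresis of 6-FAM-labelled fragments. Transiently transfected HepG2, 24 h exposure, endogenous TF activity on cis elements. Gain or loss of signal fitted relative to DMSO.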

The target of test [6] is Cellular tumor antigen p53 (Homo sapiens) (UniProt P04637). Description: ATG_p53_CIS: Attagene CIS-FACTORIAL HepG2 Assay for human p53 Transcription Factor (AID 2282994). The conditions noted are these: HepG2 p53 cis-element reporter, Attagene mRNA; actives raise or lower the signal. In a few lines:
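Steps: transfect HepG2 with multiplexed cis reporter constructs; dose chemicals 24 h; extract RNA, reverse-transcribe, PCR-amplify reporter sequences; FAM-label, HpaI-digest, resolve fragments by CE. Activity fitted both directions relative to DMSO.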

Test [7] has as its target Peroxisome proliferator-activated receptor gamma (Homo sapiens) (UniProt P37231). Description: ATG_PPARg_TRANS: Attagene TRANS-FACTORIAL HepG2 Assay for human Peroxisome Proliferator-activated Receptor-gamma (PPARg) (AID 2283007; active = hit-call score of the fitted dose curve at least 0.9, where 1 is the maximum). In a few lines:
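Read-out: reporter mRNA induction, detected by fluorescence after RT-PCR and capillary electrophoresis. Transiently transfected human HepG2 liver cells carrying a chimeric NR-Gal4 construct were dosed for 24 h; activity was fitted upward relative to DMSO.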

Test [8] has as its target Nuclear receptor subfamily 1 group I member 2 (Homo sapiens) (UniProt O75469). Description: ATG_PXR_TRANS: Attagene TRANS-FACTORIAL HepG2 Assay for human Pregnane X Receptor (PXR) (AID 2283008; active = hit-call score of the fitted dose curve at least 0.9, where 1 is the maximum). In a few lines: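 HepG2 transfected (FuGene 6) with GAL4-UAS reporter units + PXR-Gal4 chimera; dosed 24 h. Total RNA → oligo(dT) RT → PCR → 6-FAM primer extension → HpaI cut → CE. Gain-of-signal vs DMSO.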

In test [9] the target is human Peroxisome Proliferator-activated Receptor alpha (PPARa), PPARA (gene 5465) (UniProt Q07869). Description: ATG_PPARa_TRANS: Attagene TRANS-FACTORIAL HepG2 Assay for human Peroxisome Proliferator-activated Receptor alpha (PPARa) (AID 2283001; active = hit-call score of the fitted dose curve at least 0.9, where 1 is the maximum). In a few lines: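 HepG2, transient MRTU transfection, 24 h treatment. RT-PCR → FAM labelling → capillary electrophoresis. Fit vs DMSO, positive direction.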

Test [10] addresses human Peroxisome Proliferator-activated Receptor delta (PPARd), PPARD (gene 5467) (UniProt Q03181). Description: ATG_PPARd_TRANS: Attagene TRANS-FACTORIAL HepG2 Assay for human Peroxisome Proliferator-activated Receptor delta (PPARd) (AID 2283002; active = hit-call score of the fitted dose curve at least 0.9, where 1 is the maximum). In a few lines: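 HepG2 cells transiently transfected with GAL4-UAS multiplexed reporter units driven by exogenous chimeric NR-GAL4 proteins; 24 h compound exposure. Reporter mRNA measured by RT-PCR, 6-FAM primer extension, HpaI digestion and capillary electrophoresis; gain of signal fitted relative to DMSO.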

For test [11], the target named is human Retinoic Acid Receptor beta (RARb), RARB (gene 5915) (UniProt P10826). Description: ATG_RARb_TRANS: Attagene TRANS-FACTORIAL HepG2 Assay for human Retinoic Acid Receptor beta (AID 2283004; active = hit-call score of the fitted dose curve at least 0.9, where 1 is the maximum). In a few lines:
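HepG2, transient MRTU transfection, NR–Gal4 chimera, 24 h treatment; RT-PCR plus CE fluorescence detection of reporter mRNA; gain of signal vs DMSO.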

The target of test [12] is human RAR-related Orphan Receptor beta (RORb), RORB (gene 6096) (UniProt Q92753). Description: ATG_RORb_TRANS: Attagene TRANS-FACTORIAL HepG2 Assay for human RAR-related Orphan Receptor beta (RORb) (AID 2283010; active = hit-call score of the fitted dose curve at least 0.9, where 1 is the maximum). In a few lines: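 Read-out is reporter mRNA induction, quantified by RT-PCR with fluorescent capillary electrophoresis, 24 h post-dose in transiently transfected HepG2 expressing exogenous NR-Gal4 chimera. Activity fitted upward versus DMSO.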

Test [13] has as its target Retinoic acid receptor alpha (Homo sapiens) (UniProt P10276). Description: ATG_RARa_TRANS: Attagene TRANS-FACTORIAL HepG2 Assay for human Retinoic Acid Receptor alpha (RARa) (AID 2283005; active = hit-call score of the fitted dose curve at least 0.9, where 1 is the maximum). In a few lines:
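HepG2 transiently transfected with multiplex GAL4-UAS reporter units including a human RARa–GAL4 chimera; 24 h compound exposure. Reporter mRNA quantified by RT-PCR, 6-FAM labeling and capillary electrophoresis; gain of signal versus DMSO.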

For test [14], the target named is human Retinoic Acid Receptor gamma (RARg), RARG (gene 5916) (UniProt P13631). Description: ATG_RARg_TRANS: Attagene TRANS-FACTORIAL HepG2 Assay for human Retinoic Acid Receptor gamma (RARg) (AID 2283009; active = hit-call score of the fitted dose curve at least 0.9, where 1 is the maximum). In a few lines:
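Transactivation of exogenous RARg-Gal4 fusion measured as reporter transcript induction after 24 h in transfected HepG2 cells. RNA reverse-transcribed, amplified, fluorescently labeled and resolved by capillary electrophoresis; increase relative to DMSO.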

Test [15] has as its target human RAR-related Orphan Receptor gamma (RORg), RORC (gene 6097) (UniProt P51449). Description: ATG_RORg_TRANS: Attagene TRANS-FACTORIAL HepG2 Assay for human RAR-related Orphan Receptor gamma (RORg) (AID 2283011; active = hit-call score of the fitted dose curve at least 0.9, where 1 is the maximum). In a few lines: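 Activity is scored as increase in GAL4-UAS reporter mRNA over DMSO, detected by fluorescent RT-PCR and capillary electrophoresis in HepG2 cells transiently expressing a RORg-Gal4 chimera, 24 h after dosing.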

Results filed as inconclusive are left out. The source made the active and inactive calls. Rule for the calls, unless noted: active = hit-call score of the fitted dose curve at least 0.9, where 1 is the maximum; inactive = score below 0.9.

Chain of human Peroxisome Proliferator-activated Receptor delta (PPARd), PPARD (gene 5467) (Q03181 whole entry, looked up, the tested form may be a part): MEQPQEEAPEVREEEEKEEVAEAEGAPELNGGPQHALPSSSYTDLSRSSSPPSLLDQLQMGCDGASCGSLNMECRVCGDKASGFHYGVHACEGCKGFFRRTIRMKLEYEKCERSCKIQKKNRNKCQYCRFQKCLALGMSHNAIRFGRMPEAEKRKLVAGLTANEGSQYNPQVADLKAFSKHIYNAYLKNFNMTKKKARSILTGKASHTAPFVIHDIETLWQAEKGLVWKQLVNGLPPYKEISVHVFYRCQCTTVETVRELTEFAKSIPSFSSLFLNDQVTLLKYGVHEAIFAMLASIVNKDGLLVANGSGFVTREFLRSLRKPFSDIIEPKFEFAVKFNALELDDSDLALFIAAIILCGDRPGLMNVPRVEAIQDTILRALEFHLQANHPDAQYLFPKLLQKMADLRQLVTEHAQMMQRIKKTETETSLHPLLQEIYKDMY
Chain of human Retinoic Acid Receptor gamma (RARg), RARG (gene 5916) (P13631 whole entry, looked up, the tested form may be a part): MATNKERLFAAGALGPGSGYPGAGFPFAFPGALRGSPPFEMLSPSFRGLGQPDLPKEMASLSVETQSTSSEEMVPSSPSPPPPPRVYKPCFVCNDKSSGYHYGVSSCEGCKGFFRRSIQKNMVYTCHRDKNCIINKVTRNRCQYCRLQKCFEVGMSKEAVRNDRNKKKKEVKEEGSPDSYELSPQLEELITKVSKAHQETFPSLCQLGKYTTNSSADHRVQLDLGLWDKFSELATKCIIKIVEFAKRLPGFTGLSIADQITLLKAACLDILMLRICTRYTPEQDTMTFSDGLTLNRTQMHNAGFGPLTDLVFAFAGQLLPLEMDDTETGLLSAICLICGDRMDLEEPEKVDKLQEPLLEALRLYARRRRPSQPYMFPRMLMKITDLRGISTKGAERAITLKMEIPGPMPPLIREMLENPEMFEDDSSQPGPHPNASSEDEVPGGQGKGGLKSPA
Chain of human Peroxisome Proliferator-activated Receptor alpha (PPARa), PPARA (gene 5465) (Q07869 whole entry, looked up): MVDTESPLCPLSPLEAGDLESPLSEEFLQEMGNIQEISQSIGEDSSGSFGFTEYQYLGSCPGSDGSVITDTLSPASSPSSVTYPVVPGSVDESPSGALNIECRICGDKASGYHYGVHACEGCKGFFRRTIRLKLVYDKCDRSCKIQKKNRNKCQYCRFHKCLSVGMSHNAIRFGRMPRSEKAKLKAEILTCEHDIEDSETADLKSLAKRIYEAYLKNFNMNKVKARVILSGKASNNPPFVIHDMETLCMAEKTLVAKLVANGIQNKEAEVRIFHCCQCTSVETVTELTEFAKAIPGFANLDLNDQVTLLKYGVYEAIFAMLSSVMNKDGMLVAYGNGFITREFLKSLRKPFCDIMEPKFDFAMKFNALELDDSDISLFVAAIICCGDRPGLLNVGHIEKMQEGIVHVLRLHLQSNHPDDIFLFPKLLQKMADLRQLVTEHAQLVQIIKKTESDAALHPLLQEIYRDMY
Chain of Retinoic acid receptor alpha (Homo sapiens) (P10276 whole entry, looked up, the tested form may be a part): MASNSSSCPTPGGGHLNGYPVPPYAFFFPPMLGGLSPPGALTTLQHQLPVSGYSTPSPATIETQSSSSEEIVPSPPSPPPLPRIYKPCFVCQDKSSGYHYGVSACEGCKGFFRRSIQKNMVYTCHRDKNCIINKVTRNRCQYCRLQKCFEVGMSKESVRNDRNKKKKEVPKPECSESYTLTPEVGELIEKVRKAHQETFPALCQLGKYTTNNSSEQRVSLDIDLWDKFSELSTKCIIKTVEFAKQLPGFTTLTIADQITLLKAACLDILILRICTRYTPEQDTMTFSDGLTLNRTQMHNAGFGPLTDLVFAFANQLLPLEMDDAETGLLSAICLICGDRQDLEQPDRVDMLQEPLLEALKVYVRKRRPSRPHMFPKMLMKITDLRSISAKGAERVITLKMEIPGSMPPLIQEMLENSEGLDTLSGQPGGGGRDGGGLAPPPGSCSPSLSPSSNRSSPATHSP
Chain of human Retinoic Acid Receptor beta (RARb), RARB (gene 5915) (P10826 whole entry, looked up, the tested form may be a part): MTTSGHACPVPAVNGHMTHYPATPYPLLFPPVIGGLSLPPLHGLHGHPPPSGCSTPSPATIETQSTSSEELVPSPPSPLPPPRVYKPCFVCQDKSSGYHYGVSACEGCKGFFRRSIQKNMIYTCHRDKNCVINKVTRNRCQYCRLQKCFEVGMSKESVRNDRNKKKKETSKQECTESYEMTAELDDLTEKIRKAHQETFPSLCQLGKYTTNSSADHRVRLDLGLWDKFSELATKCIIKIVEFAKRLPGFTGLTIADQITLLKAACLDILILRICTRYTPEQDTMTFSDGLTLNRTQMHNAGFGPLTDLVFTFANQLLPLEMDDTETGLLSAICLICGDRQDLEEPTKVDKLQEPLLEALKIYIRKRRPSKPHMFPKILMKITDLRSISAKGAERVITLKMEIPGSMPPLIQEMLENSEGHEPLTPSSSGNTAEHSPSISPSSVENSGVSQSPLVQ
Chain of Myc proto-oncogene protein (Homo sapiens) (P01106 whole entry, looked up): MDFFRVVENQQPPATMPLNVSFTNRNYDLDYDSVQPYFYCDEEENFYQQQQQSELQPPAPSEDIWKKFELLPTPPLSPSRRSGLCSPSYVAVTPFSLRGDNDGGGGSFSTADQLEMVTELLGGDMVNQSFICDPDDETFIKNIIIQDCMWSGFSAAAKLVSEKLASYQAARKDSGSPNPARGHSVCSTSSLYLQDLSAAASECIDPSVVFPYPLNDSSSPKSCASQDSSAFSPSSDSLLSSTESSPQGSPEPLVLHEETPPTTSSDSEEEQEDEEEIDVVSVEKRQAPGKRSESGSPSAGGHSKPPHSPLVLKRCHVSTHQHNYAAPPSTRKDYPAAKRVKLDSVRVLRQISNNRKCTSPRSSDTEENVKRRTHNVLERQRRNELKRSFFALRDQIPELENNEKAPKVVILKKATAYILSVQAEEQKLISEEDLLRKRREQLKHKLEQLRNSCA
Chain of Cellular tumor antigen p53 (Homo sapiens) (P04637 whole entry, looked up, the tested form may be a part): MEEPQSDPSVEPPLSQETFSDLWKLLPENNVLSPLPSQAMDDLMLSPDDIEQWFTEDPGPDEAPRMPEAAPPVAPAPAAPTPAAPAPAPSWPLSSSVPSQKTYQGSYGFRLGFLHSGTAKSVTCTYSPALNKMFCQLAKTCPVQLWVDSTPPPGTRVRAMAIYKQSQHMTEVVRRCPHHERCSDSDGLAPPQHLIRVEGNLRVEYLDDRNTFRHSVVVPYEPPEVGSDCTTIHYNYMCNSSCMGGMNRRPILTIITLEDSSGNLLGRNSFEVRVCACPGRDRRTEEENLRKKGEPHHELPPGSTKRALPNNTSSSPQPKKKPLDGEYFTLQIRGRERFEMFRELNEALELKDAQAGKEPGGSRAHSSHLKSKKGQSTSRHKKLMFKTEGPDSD
Chain of Nuclear receptor subfamily 1 group I member 2 (Homo sapiens) (O75469 whole entry, looked up, the tested form may be a part): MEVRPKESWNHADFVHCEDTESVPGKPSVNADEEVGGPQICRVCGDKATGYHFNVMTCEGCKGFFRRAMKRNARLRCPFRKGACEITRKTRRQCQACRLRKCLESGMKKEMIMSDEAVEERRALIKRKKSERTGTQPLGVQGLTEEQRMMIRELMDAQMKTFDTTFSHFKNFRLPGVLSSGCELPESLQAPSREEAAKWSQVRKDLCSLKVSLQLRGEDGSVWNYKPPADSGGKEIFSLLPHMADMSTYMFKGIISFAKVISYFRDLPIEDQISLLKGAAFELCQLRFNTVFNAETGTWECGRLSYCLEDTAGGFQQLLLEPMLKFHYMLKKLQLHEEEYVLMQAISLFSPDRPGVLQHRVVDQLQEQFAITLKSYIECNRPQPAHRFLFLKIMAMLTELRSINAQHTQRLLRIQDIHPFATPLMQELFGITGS
Chain of human RAR-related Orphan Receptor beta (RORb), RORB (gene 6096) (Q92753 whole entry, looked up, the tested form may be a part): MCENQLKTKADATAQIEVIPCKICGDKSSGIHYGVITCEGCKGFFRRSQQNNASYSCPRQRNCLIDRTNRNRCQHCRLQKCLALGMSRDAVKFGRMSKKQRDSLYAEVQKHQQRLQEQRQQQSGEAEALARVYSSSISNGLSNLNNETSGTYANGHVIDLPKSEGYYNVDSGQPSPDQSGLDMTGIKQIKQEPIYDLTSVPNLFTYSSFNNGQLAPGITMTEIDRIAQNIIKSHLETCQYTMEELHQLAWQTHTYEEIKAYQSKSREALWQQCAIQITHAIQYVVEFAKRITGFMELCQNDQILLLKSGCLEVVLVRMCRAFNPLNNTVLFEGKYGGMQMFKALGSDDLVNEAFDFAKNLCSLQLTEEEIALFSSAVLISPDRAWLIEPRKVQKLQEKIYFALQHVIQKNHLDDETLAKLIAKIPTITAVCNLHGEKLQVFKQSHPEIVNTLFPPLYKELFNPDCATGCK
Chain of human RAR-related Orphan Receptor gamma (RORg), RORC (gene 6097) (P51449 whole entry, looked up, the tested form may be a part): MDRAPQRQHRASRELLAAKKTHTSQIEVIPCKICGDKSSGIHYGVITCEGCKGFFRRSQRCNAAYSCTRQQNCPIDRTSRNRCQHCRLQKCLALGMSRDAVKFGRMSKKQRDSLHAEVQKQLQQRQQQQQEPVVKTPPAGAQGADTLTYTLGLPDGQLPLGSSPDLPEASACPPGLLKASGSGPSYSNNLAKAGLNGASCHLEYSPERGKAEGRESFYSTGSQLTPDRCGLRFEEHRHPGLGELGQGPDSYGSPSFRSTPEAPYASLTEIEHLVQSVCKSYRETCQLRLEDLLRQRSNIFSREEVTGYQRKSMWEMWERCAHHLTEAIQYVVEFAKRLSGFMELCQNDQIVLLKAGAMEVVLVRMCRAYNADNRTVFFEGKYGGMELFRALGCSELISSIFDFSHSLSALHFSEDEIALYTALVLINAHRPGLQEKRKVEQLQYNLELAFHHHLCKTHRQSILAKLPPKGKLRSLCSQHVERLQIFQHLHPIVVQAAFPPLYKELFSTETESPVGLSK

On to `COC(=O)c1cc(Cl)ccc1[N+](=O)[O-]`, for which the result in test [1], in [2], in test [3], in test [5], in test [6] and in test [8] was inactive. The half-maximal activity concentration (AC50) in test [4] was 48 µM (active); in [7], 19.7 µM (active).

`CCCCC(CC)COC(=O)c1ccccc1` (stereo unspecified): the compound was classed as inactive in [1], in test [2], in test [3], in test [4], in test [5] and in test [9]. For the same compound, the result in test [10], in [11], in test [7], in test [8] and in [12] was inactive.

`CCCCOCCOC(=O)COc1nc(Cl)c(Cl)cc1Cl`: the compound was classed as inactive in [1], in [2], in test [3], in test [4], in [5] and in test [6]. The result in test [13] and in test [8] was inactive. Besides, the AC50 in [7] was 60.1 µM (active).

As to `C(=CC=Nc1ccccc1)C=CNc1ccccc1`, the result in test [1], in [2], in test [3], in test [5], in test [6] and in test [11] was inactive. Further, the compound was classed as inactive in test [13], in test [7], in [8] and in test [14]. For the same compound, the AC50 in test [4] is 49.4 µM (active).

`C=C(C)CCO`: the result in [1], in test [2], in test [3], in test [4], in test [5] and in test [6] was inactive. Also, the result in [11], in [13], in test [8], in test [14], in test [12] and in test [15] was inactive.

Take `O=c1cc(-c2ccccc2)oc2ccccc12`: the result in [1], in test [2], in test [9], in test [10], in [13] and in test [14] was inactive. Further, the AC50 in test [3] is 82.3 µM (active); in test [4], 4.03 µM (active); in [5] it was 52.4 µM (active); in test [7], 1.1 µM (active); in test [8] it was 6.29 µM (active).

Turning to `CCCCCCCC/C=C\CCCCCCCC(=O)OCCO`, the result in test [1], in test [2], in test [5], in [10] and in test [8] was inactive. Further, the results for the AC50 in test [3], in test [4] and in test [7] were 68.1 µM (active), 40.8 µM (active) and 4.78 µM (active), respectively.

On to `C=CCCCCCCCCC(=O)OCCCC`, for which the call in test [1], in test [2], in test [3], in test [4], in test [5] and in test [6] was inactive. Further, in [8], the call was inactive. Further, the AC50 in test [7] is 67.8 µM (active).

With `CC(=O)OC1C2(C)CCC(C2)C1(C)C` (stereo unspecified), the result in test [1], in test [2], in test [3], in test [4], in test [5] and in [10] was inactive. The call in test [7] and in test [8] was inactive.

For `CC1(C)[C@H]2CC[C@]1(C)C(=O)C2`, the call in [1], in test [2], in [3], in test [4], in [5] and in test [6] was inactive. The outcome in test [11], in [8], in test [14] and in [15] was inactive.

As for `O=C(O)CCCC[C@@H]1SC[C@@H]2NC(=O)N[C@@H]21`, the compound was classed as inactive in test [1], in test [2], in test [3], in [4], in test [5] and in test [9]. For the same compound, the outcome in [10], in test [13], in test [8] and in test [12] was inactive.

Regarding `O=S(=O)(O)c1cc(S(=O)(=O)O)c2ccc3c(S(=O)(=O)O)cc(S(=O)(=O)O)c4ccc1c2c43`, the outcome in [1], in test [2], in [3], in [4], in test [5] and in test [6] was inactive. In addition, the call in [13], in [14], in test [12] and in test [15] was inactive.
